Assay [1] deals with Protein kinase C gamma type (Homo sapiens) (UniProt P05129). The conditions noted are these: at 1 µM.
Assay [2] deals with T1, Protein kinase C iota type (Homo sapiens) (UniProt P41743).
T1 sequence (whole entry): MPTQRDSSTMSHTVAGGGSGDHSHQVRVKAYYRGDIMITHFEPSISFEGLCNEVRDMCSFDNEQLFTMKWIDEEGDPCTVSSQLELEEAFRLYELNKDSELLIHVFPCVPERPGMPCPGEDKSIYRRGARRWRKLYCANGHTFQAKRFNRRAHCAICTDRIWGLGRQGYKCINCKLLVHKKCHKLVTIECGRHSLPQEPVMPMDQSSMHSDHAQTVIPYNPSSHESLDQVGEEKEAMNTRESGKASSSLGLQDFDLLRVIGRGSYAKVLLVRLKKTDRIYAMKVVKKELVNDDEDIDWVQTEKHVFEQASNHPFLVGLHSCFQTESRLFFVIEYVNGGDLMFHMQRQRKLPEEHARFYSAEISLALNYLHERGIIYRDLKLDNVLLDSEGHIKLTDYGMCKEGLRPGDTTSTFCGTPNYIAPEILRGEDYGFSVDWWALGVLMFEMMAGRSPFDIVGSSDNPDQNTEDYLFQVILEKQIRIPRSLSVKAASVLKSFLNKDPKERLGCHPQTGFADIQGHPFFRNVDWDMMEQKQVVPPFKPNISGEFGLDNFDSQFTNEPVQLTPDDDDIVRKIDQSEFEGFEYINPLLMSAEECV
Conditions: at 0.1 µM.

The target of assay [3] is T1, Protein kinase C iota type (Homo sapiens). The conditions noted are these: at 1 µM.
Assay [4] addresses Protein kinase C theta type (Homo sapiens) (UniProt Q04759). The conditions noted are these: at 0.1 µM.
The target is the same in assay [5]. The conditions noted are these: at 1 µM.
The target in assay [6] is Protein kinase C beta type (Homo sapiens) (UniProt P05771). The conditions noted are these: at 0.1 µM.
Protein kinase C beta type (Homo sapiens), sequence (P05771 2-671 limits assumed): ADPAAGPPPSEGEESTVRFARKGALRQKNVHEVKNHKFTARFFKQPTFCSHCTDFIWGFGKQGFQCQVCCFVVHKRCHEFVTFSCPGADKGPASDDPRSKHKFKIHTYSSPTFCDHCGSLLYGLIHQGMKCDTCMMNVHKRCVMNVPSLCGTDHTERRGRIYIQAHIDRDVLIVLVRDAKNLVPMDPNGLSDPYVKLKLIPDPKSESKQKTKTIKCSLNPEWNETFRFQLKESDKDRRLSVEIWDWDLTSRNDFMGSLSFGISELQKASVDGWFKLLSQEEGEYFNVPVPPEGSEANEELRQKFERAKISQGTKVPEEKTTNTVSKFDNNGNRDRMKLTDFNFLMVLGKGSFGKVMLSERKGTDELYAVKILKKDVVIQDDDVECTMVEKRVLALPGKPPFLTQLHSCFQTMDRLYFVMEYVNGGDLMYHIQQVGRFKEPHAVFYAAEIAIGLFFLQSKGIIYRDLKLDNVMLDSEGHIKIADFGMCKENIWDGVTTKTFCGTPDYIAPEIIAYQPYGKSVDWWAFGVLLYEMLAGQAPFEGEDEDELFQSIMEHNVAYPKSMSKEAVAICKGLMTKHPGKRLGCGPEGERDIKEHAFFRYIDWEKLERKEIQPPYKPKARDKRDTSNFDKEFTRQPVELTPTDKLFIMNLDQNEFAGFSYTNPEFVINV
Assay [7] shares this target. The conditions noted are these: at 1 µM.
Assay [8] concerns the target T2, Serine/threonine-protein kinase D1 (Homo sapiens) (UniProt Q15139).
T2 sequence (whole entry): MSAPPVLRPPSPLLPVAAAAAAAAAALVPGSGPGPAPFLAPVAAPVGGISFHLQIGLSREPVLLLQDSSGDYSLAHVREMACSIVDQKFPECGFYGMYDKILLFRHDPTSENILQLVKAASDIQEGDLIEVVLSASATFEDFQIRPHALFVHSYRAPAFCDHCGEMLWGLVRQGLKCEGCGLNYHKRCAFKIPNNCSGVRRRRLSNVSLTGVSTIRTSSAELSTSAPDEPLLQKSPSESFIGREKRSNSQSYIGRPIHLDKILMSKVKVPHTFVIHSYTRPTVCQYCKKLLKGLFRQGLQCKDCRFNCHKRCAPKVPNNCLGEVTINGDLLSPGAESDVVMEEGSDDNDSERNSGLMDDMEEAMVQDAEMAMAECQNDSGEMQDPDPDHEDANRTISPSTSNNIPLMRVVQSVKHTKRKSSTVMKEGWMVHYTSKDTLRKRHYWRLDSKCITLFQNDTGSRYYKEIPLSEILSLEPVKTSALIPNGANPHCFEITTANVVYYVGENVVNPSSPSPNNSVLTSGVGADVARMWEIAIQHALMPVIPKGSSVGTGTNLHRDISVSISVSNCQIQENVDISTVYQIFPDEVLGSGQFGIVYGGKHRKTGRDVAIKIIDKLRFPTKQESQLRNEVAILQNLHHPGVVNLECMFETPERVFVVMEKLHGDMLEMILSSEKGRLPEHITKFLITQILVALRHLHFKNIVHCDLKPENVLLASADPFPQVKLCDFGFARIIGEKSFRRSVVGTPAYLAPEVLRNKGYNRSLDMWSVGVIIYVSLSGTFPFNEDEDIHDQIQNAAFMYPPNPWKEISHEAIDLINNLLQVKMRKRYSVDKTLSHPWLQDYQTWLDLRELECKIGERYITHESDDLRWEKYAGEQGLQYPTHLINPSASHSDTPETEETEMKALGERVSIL
The conditions noted are these: at 0.1 µM.

Assay [9] has as its target T2, Serine/threonine-protein kinase D1 (Homo sapiens). Conditions: at 1 µM.
For assay [10], the target named is T3, Serine/threonine-protein kinase D2 (Homo sapiens) (UniProt Q9BZL6).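 Note: reported percent inhibition values are means, part of the GSK PKIS kinase panel screen.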
T3 sequence (whole entry): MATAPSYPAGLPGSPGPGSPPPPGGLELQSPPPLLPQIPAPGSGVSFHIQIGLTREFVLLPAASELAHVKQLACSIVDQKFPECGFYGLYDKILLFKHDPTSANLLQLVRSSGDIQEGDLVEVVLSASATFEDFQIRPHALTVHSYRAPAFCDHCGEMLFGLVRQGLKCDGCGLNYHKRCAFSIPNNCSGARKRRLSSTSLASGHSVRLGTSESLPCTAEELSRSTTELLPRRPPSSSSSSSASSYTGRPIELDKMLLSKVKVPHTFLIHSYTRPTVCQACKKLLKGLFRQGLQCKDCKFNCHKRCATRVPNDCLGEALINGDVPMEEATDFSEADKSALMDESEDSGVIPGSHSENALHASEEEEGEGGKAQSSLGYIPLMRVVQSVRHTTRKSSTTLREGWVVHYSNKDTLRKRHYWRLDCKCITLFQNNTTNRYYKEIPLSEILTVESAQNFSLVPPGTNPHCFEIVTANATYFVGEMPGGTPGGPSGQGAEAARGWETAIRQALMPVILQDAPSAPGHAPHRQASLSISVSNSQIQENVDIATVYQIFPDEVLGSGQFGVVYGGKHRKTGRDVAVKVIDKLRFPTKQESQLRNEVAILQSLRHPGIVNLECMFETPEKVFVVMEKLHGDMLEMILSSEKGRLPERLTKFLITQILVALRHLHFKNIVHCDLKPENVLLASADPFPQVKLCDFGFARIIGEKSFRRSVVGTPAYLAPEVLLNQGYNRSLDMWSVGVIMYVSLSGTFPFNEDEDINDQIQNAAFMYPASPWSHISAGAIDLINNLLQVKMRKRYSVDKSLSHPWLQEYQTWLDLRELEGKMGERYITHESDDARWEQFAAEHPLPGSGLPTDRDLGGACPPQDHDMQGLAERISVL
The conditions noted are these: at 0.1 µM.

The results in this text go back to ChEMBL document CHEMBL1961873, “Compounds: GSK PKIS; Assays: Nanosyn kinase panel” (2012).

Structures are written as SMILES.

Broadly, the inhibition is the drop in the measured response relative to a control, in per cent.

Protein kinase C theta type (Homo sapiens), sequence (Q04759 whole entry, looked up): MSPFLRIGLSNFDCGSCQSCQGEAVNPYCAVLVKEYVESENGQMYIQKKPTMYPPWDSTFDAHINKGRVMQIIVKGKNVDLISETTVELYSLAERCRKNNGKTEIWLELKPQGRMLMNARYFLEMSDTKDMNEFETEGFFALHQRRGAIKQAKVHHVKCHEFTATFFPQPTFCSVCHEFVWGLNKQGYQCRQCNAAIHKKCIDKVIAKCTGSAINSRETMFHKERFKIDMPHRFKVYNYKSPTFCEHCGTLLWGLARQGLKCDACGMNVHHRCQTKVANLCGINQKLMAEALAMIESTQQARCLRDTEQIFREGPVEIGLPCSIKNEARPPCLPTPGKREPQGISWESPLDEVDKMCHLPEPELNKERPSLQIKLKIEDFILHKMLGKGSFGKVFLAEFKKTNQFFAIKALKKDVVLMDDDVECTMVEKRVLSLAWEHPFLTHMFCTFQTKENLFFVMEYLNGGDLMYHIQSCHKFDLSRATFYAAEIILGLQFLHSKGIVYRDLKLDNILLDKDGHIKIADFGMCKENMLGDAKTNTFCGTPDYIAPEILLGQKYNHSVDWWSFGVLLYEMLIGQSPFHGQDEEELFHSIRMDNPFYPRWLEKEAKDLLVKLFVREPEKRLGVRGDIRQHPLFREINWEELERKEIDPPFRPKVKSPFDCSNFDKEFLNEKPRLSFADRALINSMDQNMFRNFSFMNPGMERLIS

For `[O-][S+]1CCN(Cc2ccc(-c3ccc4ncnc(Nc5ccc(OCc6ccccc6)c(Cl)c5)c4c3)o2)CC1`, the inhibition is 3.28% in assay [1]; 1.72% in assay [2]; 1.88% in assay [3]; 1.06% in [4]; 1.03% in assay [5]; 0.97% in assay [6]. In addition, the inhibition stood at 2.88% in [7], 1.74% in [8], 2.75% in assay [9] and 1.16% in assay [10].

On to `CCn1c(-c2nonc2N)nc2ccc(F)cc21`, for which the inhibition in assay [1] was 5.71%; in assay [2], 2.23%; in assay [3] it was 1.51%; in assay [4] it was 4.58%; in [5], 6.97%; in [6] it was 1.15%. In addition, the inhibition in [7] is 4.26%; in [8], 4.58%; in assay [9] it was 6.64%; in assay [10] it was 5.68%.

With `COc1cc2ncnc(Nc3ccc(C)c(O)c3)c2cc1OC`, the inhibition was determined as 7.37% in assay [1]; 3.5% in assay [2]; 1.78% in assay [3]; 3.41% in [4]; 5.28% in assay [5]; 2.8% in [6]. The inhibition in [7] was found to be 5.81%; in assay [8], 4.73%; in assay [9], 9.92%; in assay [10] it was 5.41%.

Consider `CN1CCN(C(=O)c2ccc(NC(=O)Nc3ccc(N(C)c4ccnc(Nc5ccc(CS(C)(=O)=O)cc5)n4)cc3)cc2)CC1`, for which the inhibition in assay [1] is 2.89%; in [2] it was -0.67%; in [3], -0.1%; in assay [4], 1.17%; in [5], 1.43%; in assay [6], 1.51%. Also, the inhibition in assay [7] turned out to be 2.4%; in assay [8], 2.19%; in [9], 6.28%; in assay [10], 2.12%.

For `CC(C)c1ccc(Nc2nccc(-c3cnn4ncccc34)n2)cc1`, the inhibition is 5.49% in assay [1]; 0.41% in assay [2]; -0.49% in assay [3]; 0.56% in [4]; 2.84% in [5]; 0.59% in [6]. For the same compound, the inhibition in assay [7] is 1.47%; in assay [8] it was 2.12%; in [9], 15.9%; in assay [10], 1.32%.

As to `OCc1ccc(-c2nc(-c3ccccn3)c(-c3ccc4c(c3)OCO4)[nH]2)cc1`, the inhibition in [1] was 1.5%; in assay [2] it was 2.1%; in assay [3], 3.65%; in [4], 2.3%; in assay [5], 0.86%; in assay [6] it was 0.63%. For the same compound, the inhibition was determined as 0.97% in assay [7], 4.39% in [8], 8.27% in assay [9] and 4.75% in assay [10].

As for `NS(=O)(=O)c1ccc(N/N=C2\C(=O)Nc3ccc(Cl)cc32)cc1`, the inhibition was 4.85% in [1]; 1.02% in assay [2]; 0.75% in assay [3]; 2.29% in assay [4]; 4.86% in [5]; 0.92% in [6]. In addition, the inhibition in assay [7] amounted to 1.29%; in [8], 2.46%; in [9], 7.47%; in [10] it was 3.87%.

Regarding `CCCN1CCCC(c2ccc(Nc3nc(Nc4cc(F)ccc4C(N)=O)c4cc[nH]c4n3)c(OC)c2)C1` (stereo not given), the inhibition stood at 22% in assay [1]; 0.84% in assay [2]; 2.93% in assay [3]; 1.64% in [4]; 4.89% in [5]; 1.85% in [6]. The inhibition is 5.27% in assay [7], 32.2% in assay [8], 79.5% in assay [9] and 25.9% in assay [10].

Turning to `O=C(Nc1ccc(Oc2ccc3[nH]c(NC(=O)c4ccco4)nc3c2)cc1)Nc1cc(C(F)(F)F)ccc1F`, the inhibition in assay [1] is 2.22%; in assay [2], 0.86%; in [3] it was -0.83%; in assay [4], -0.73%; in assay [5] it was 1.78%; in [6], 0.05%. The inhibition was 1.61% in assay [7], -3.35% in assay [8], -2.46% in assay [9] and -3.46% in assay [10].

With `NC(=O)c1sc(-n2cnc3ccccc32)cc1OCc1ccccc1Br`, the inhibition was 3.85% in assay [1]; 1.56% in [2]; -0.46% in [3]; 1.86% in [4]; 2.63% in assay [5]; 1.02% in assay [6]. In addition, the inhibition in assay [7] is 2.96%; in assay [8], 5.36%; in assay [9] it was 9.59%; in [10] it was 7.73%.

For the compound `CCS(=O)(=O)c1ccc(OC)c(Nc2nccc(N(C)c3ccc4c(C)n[nH]c4c3)n2)c1`, the inhibition in assay [1] was 3.15%; in [2], 2.77%; in assay [3], 2.66%; in assay [4], 2.68%; in [5] it was 2.9%; in assay [6] it was 1.61%. For the same compound, the inhibition in assay [7] was determined as 2.71%; in [8], 4.99%; in [9] it was 6.33%; in assay [10] it was 4.18%.

As for `NS(=O)(=O)c1cccc(Nc2cc(-c3ccc(F)cc3)n[nH]2)c1`, the inhibition came to 2.43% in assay [1]; 1.19% in assay [2]; 0.46% in [3]; 3.52% in assay [4]; 8.77% in [5]; 1.7% in assay [6]. Also, the inhibition was 3.53% in assay [7], -0.81% in assay [8], 4.04% in [9] and 2.47% in assay [10].

With `Nc1ccc(C#Cc2cncnc2Nc2ccc(OCc3cccc(F)c3)c(Cl)c2)cc1`, the inhibition in [1] was found to be 1.26%; in assay [2], 1.82%; in assay [3], 1.53%; in assay [4], 1.3%; in assay [5], 1.13%; in [6], 0.84%. The inhibition is 0.6% in [7], 4.09% in [8], 3.44% in assay [9] and 3.76% in assay [10].

Consider `NS(=O)(=O)c1cccc(-c2cc3ccncc3cc2OCc2ccccc2)c1`, for which the inhibition amounted to 4.07% in [1]; 2.51% in assay [2]; 3.39% in [3]; 2.29% in assay [4]; 1.87% in assay [5]; 2.02% in assay [6]. Also, the inhibition in assay [7] was determined as 2.23%; in assay [8], 4.25%; in [9] it was 7.09%; in assay [10] it was 5.29%.
